In PubChem BioAssay (NCATS) one finds activity, negative = inhibition and Potency data, which are given here for 40 molecules.

Unmarked numbers belong to inactive results.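 The calls were made as follows, unless noted: active = compounds whose dose series gives a full or clear partial fitted curve of increased nuclear translocation; inconclusive = weak partial curve or effect only at the top dose; inactive = no dose-dependent translocation response.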 Inconclusive results are not listed.

Glucocorticoid receptor (Homo sapiens), sequence (P04150 whole entry, looked up): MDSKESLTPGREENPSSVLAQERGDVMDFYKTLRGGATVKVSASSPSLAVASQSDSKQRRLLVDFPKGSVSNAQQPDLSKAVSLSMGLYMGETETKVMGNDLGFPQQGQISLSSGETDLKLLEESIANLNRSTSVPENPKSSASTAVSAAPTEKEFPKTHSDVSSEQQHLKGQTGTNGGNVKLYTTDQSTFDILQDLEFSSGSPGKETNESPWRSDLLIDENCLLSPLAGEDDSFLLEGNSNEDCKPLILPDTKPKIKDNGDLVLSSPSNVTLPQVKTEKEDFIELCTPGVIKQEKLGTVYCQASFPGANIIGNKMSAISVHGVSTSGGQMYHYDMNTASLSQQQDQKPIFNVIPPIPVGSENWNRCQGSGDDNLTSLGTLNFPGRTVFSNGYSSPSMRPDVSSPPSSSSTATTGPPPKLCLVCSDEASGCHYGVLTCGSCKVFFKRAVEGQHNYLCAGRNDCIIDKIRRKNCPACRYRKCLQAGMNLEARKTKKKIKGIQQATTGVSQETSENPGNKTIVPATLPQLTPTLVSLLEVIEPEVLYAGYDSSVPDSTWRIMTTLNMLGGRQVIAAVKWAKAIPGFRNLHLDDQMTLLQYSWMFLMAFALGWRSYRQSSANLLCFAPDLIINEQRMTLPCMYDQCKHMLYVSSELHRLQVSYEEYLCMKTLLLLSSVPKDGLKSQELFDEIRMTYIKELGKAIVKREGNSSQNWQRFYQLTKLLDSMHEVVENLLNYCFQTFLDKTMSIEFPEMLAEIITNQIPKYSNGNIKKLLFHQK

Test system in the first experiment: not listed separately
Kind of experiment: Stat Signaling Pathway (AID 446; active = well fitted curve in either direction with a large enough effect, not every such curve was filed as active;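 also: ME-180 cervical cancer cells given 40 pM IL-6 alongside compound; SIE-controlled beta-lactamase reporter measured as 460/530 nm FRET emission ratio; % is scaled to controls: 0 for no effect and ±100 for the full control effect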). As to conditions: ME-180 SIE beta-lactamase reporter, IL-6 stimulated, 5 h; at 17.2 µM (top of the series) unless noted. A digest of the protocol: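 ME-180 SIE-bla cells; overnight plating; cpd + IL-6 40 pM, 5 h, 37 C; LiveBLAzer 2.5 h RT; 460/530 nm emission ratio. Normalized to 300 pM IL-6 and 125 nM JAK inhibitor controls.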
As to `COC(=O)c1n[nH]c2ccccc12`, the activity, negative = inhibition is -6.08%.

Turning to `c1cc(-c2nnc3sc(C4CCCCC4)nn23)ccn1`, the activity, negative = inhibition is -15.8%.

As to `CN(C)c1ccc(C2C3C(=O)N(c4ccc(C(=O)O)cc4)C(=O)C3ON2c2ccccc2)cc1` (stereo not given), the activity, negative = inhibition was 5.33%.

Turning to `CCCCOc1ccc(C(=O)N2CCCC2C(=O)O)cc1` (stereo not given), the activity, negative = inhibition is 9.6%.

Regarding `O=C(NCc1ccco1)c1ccc(=O)oc1`, the activity, negative = inhibition is -6.97%.

As to `Cc1cccc(-c2nnc3n2N=C(c2ccccc2)CS3)c1`, the activity, negative = inhibition was -6.13%.

Consider `COCCNC(=O)C(C#N)c1nc2ccccc2nc1N1CCN(Cc2ccc3c(c2)OCO3)CC1` (stereo not given), for which the activity, negative = inhibition was 4.46%.

On to `CC1(C)Cc2c(c(N3CCOCC3)nc3snc(N)c23)CO1`, for which the activity, negative = inhibition was -10.9%.

For `COC(=O)c1c(C)noc1-c1cc(C)on1`, the activity, negative = inhibition was 8.94%.

As to `COCc1[nH]nc2c1C(c1ccnc3ccccc13)C(C#N)=C(N)O2` (stereo not given), the activity, negative = inhibition was -1.49%.

On to `C=C(C)CSc1nc(N)c2c3c(sc2n1)CCC3`, for which the activity, negative = inhibition is 4.14%.

As to `N#CC1=C(N)OC2=C(C(=O)CCC2)C1CCc1ccccc1` (stereo not given), the activity, negative = inhibition is 8.87%.

As for `Cc1ccc(-c2nnc(-c3cccc(Br)c3)o2)cc1`, the activity, negative = inhibition is 12.4%.

As to `COC(=O)C1=C(C)N=C2SC(C)C(=O)N2C1c1cccs1` (stereo not given), the activity, negative = inhibition is -9.23%.

For `CC1(C)NC(=O)N(CC(O)COc2cc3ccccc3cc2C(=O)N2CCCCC2)C1=O` (stereo not given), the activity, negative = inhibition is -3.07%.

Take `CCOC(=O)CCCCC(=O)NC(CO)C(=O)NC` (stereo not given): the activity, negative = inhibition is 8.86%.

For the molecule `CCCOc1ccc(/C(O)=C2/C(=O)C(=O)N(CCN3CCOCC3)C2c2ccccc2)cc1` (stereo not given), the activity, negative = inhibition is -4.33%.

In the case of `O=C(C(c1ccccc1)N1CCOCC1)N1CCOCC1` (stereo not given), the activity, negative = inhibition was 13.8%.

For the molecule `N#CC1=C(C=Nc2ccccc2O)CCC1`, the activity, negative = inhibition was -1.34%.

Take `COc1cccc(-c2nnc3sc(-c4ccco4)nn23)c1`: the activity, negative = inhibition was -1.01%.

In the case of `COc1ccc2[nH]c(C)c(C(=O)CN3CC(C)OC(C)C3)c2c1` (stereo not given), the activity, negative = inhibition is 2.01%.

`Cc1cc(OCCN2CCOCC2)nc2ccccc12`: the activity, negative = inhibition was 1.79%.

Take `CC1(C(=O)CSc2nc3ccccc3[nH]2)CCC(=O)O1` (stereo not given): the activity, negative = inhibition is -2.98%.

On to `O=C1N[C@@H](Cc2cnc[nH]2)C(=O)N2CCC[C@@H]12`, for which the activity, negative = inhibition was 4.85%.

Turning to `CCCCc1nc(NCCN2CCOCC2)c(C#N)c2c1COC(C)(C)C2`, the activity, negative = inhibition is 1.05%.

Consider `CCOC(=O)NC(O)C(=O)c1cccs1` (stereo not given), for which the activity, negative = inhibition was 3.85%.

As to `O=C(O)CC(C(=O)N(c1ccccc1)c1ccccc1)N1CCOCC1` (stereo not given), the activity, negative = inhibition was 8.75%.

Regarding `CCOC(=O)C1CCCN(c2nc3ccccc3nc2C(C#N)C(=O)OCCOC)C1` (stereo not given), the activity, negative = inhibition is -2.06%.

In the case of `COc1ccccc1C1/C(=C(/O)c2ccc(C)cc2)C(=O)C(=O)N1Cc1ccco1` (stereo not given), the activity, negative = inhibition was -15.4%.

In the case of `COc1ccc2cnn(-c3ccccc3C)c(=O)c2c1OC`, the activity, negative = inhibition was 24.1%.

Consider `O=C(O)CC(NCc1ccco1)C(=O)OCCc1ccccc1` (stereo not given), for which the activity, negative = inhibition is 0.0661%.

In the case of `CC1=CC(c2ccccc2)n2nc(N3C(=O)C4CC=CCC4C3=O)nc2N1` (stereo not given), the activity, negative = inhibition was 11.6%.

Take `O=C1OC(Nc2ccc(Br)cn2)c2ccccc21` (stereo not given): the activity, negative = inhibition was 3.14%.

On to `COc1ccc(C2CC(=O)C(C=NCCN3CCOCC3)=C(O)C2)cc1` (stereo not given), for which the activity, negative = inhibition was -0.652%.

In the case of `CCC1(C)Cc2c(sc(NC(=O)CCC(=O)O)c2C#N)CO1` (stereo not given), the activity, negative = inhibition is 9.62%.

Turning to `CCN(CC)c1nc(N2CCOCC2)c(C#N)c2c1CN(C)CC2`, the activity, negative = inhibition is 9.24%.

`COc1ccc2nc(SCC(=O)O)nc(C)c2c1`: the activity, negative = inhibition was 3.73%.

As for `CC(=O)[C@H]1CC[C@H]2[C@@H]3CCC4=CC(=O)CC[C@]4(C)[C@H]3[C@H](O)C[C@]12C`, the activity, negative = inhibition was 2.53%.

`c1ccc2c(c1)nc(CN1CCOCC1)n1c3ccccc3nc21`: the activity, negative = inhibition was 14.3%.

On to `CCCOc1cccc(C2C(C(=O)c3ccc(C)o3)=C(O)C(=O)N2CCCN(C)C)c1` (stereo not given), for which the activity, negative = inhibition was 5.19%.

A further experiment concerns the target Glucocorticoid receptor (Homo sapiens) (UniProt P04150). Put plainly: GR-GFP Redistribution (AID 450). Also: potency is read from the fitted curve at half-maximal effect. As to conditions: U2OS GR-GFP nuclear translocation, laser cytometry, 2 h; series mostly up to 20.6 µM.
Take `COC(=O)c1n[nH]c2ccccc12`: the Potency was greater than 20.6 µM.

With `c1cc(-c2nnc3sc(C4CCCCC4)nn23)ccn1`, the Potency is greater than 20.6 µM.

For `CN(C)c1ccc(C2C3C(=O)N(c4ccc(C(=O)O)cc4)C(=O)C3ON2c2ccccc2)cc1` (stereo not given), the Potency is greater than 20.6 µM.

With `CCCCOc1ccc(C(=O)N2CCCC2C(=O)O)cc1` (stereo not given), the Potency is greater than 20.6 µM.

As to `O=C(NCc1ccco1)c1ccc(=O)oc1`, the Potency is greater than 20.6 µM.

Turning to `Cc1cccc(-c2nnc3n2N=C(c2ccccc2)CS3)c1`, the Potency is greater than 20.6 µM.

Turning to `COCCNC(=O)C(C#N)c1nc2ccccc2nc1N1CCN(Cc2ccc3c(c2)OCO3)CC1` (stereo not given), the Potency is greater than 20.6 µM.

For the molecule `CC1(C)Cc2c(c(N3CCOCC3)nc3snc(N)c23)CO1`, the Potency was greater than 20.6 µM.

In the case of `COC(=O)c1c(C)noc1-c1cc(C)on1`, the Potency was greater than 20.6 µM.

As for `COCc1[nH]nc2c1C(c1ccnc3ccccc13)C(C#N)=C(N)O2` (stereo not given), the Potency is greater than 20.6 µM.

In the case of `C=C(C)CSc1nc(N)c2c3c(sc2n1)CCC3`, the Potency is greater than 20.6 µM.

As to `N#CC1=C(N)OC2=C(C(=O)CCC2)C1CCc1ccccc1` (stereo not given), the Potency is greater than 20.6 µM.

Consider `Cc1ccc(-c2nnc(-c3cccc(Br)c3)o2)cc1`, for which the Potency was greater than 20.6 µM.

Consider `COC(=O)C1=C(C)N=C2SC(C)C(=O)N2C1c1cccs1` (stereo not given), for which the Potency is greater than 20.6 µM.

Take `CC1(C)NC(=O)N(CC(O)COc2cc3ccccc3cc2C(=O)N2CCCCC2)C1=O` (stereo not given): the Potency was greater than 20.6 µM.

Regarding `CCOC(=O)CCCCC(=O)NC(CO)C(=O)NC` (stereo not given), the Potency is greater than 20.6 µM.

As to `CCCOc1ccc(/C(O)=C2/C(=O)C(=O)N(CCN3CCOCC3)C2c2ccccc2)cc1` (stereo not given), the Potency is greater than 20.6 µM.

As to `O=C(C(c1ccccc1)N1CCOCC1)N1CCOCC1` (stereo not given), the Potency is greater than 20.6 µM.

In the case of `N#CC1=C(C=Nc2ccccc2O)CCC1`, the Potency was greater than 20.6 µM.

Take `COc1cccc(-c2nnc3sc(-c4ccco4)nn23)c1`: the Potency is greater than 20.6 µM.

`COc1ccc2[nH]c(C)c(C(=O)CN3CC(C)OC(C)C3)c2c1` (stereo not given): the Potency was greater than 20.6 µM.

Consider `Cc1cc(OCCN2CCOCC2)nc2ccccc12`, for which the Potency is greater than 20.6 µM.

For the molecule `CC1(C(=O)CSc2nc3ccccc3[nH]2)CCC(=O)O1` (stereo not given), the Potency was greater than 20.6 µM.

Take `O=C1N[C@@H](Cc2cnc[nH]2)C(=O)N2CCC[C@@H]12`: the Potency was greater than 20.6 µM.

Regarding `CCCCc1nc(NCCN2CCOCC2)c(C#N)c2c1COC(C)(C)C2`, the Potency is greater than 20.6 µM.

As to `CCOC(=O)NC(O)C(=O)c1cccs1` (stereo not given), the Potency is greater than 20.6 µM.

On to `O=C(O)CC(C(=O)N(c1ccccc1)c1ccccc1)N1CCOCC1` (stereo not given), for which the Potency is greater than 20.6 µM.

As for `CCOC(=O)C1CCCN(c2nc3ccccc3nc2C(C#N)C(=O)OCCOC)C1` (stereo not given), the Potency is greater than 20.6 µM.

Consider `COc1ccccc1C1/C(=C(/O)c2ccc(C)cc2)C(=O)C(=O)N1Cc1ccco1` (stereo not given), for which the Potency was greater than 20.6 µM.

As for `COc1ccc2cnn(-c3ccccc3C)c(=O)c2c1OC`, the Potency is greater than 20.6 µM.

Regarding `O=C(O)CC(NCc1ccco1)C(=O)OCCc1ccccc1` (stereo not given), the Potency is greater than 20.6 µM.

In the case of `CC1=CC(c2ccccc2)n2nc(N3C(=O)C4CC=CCC4C3=O)nc2N1` (stereo not given), the Potency was greater than 20.6 µM.

In the case of `O=C1OC(Nc2ccc(Br)cn2)c2ccccc21` (stereo not given), the Potency is greater than 20.6 µM.

As to `COc1ccc(C2CC(=O)C(C=NCCN3CCOCC3)=C(O)C2)cc1` (stereo not given), the Potency is greater than 20.6 µM.

`CCC1(C)Cc2c(sc(NC(=O)CCC(=O)O)c2C#N)CO1` (stereo not given): the Potency was greater than 20.6 µM.

As to `CCN(CC)c1nc(N2CCOCC2)c(C#N)c2c1CN(C)CC2`, the Potency was greater than 20.6 µM.

For the molecule `COc1ccc2nc(SCC(=O)O)nc(C)c2c1`, the Potency was greater than 20.6 µM.

For the molecule `CC(=O)[C@H]1CC[C@H]2[C@@H]3CCC4=CC(=O)CC[C@]4(C)[C@H]3[C@H](O)C[C@]12C`, the Potency is greater than 20.6 µM.

For `c1ccc2c(c1)nc(CN1CCOCC1)n1c3ccccc3nc21`, the Potency is greater than 20.6 µM.

With `CCCOc1cccc(C2C(C(=O)c3ccc(C)o3)=C(O)C(=O)N2CCCN(C)C)c1` (stereo not given), the Potency was greater than 20.6 µM.
